Experimental findings from PubChem BioAssay (EPA / NIEHS) are described below.

The nature of assay [1]: ATG_Sox_CIS: Attagene CIS-FACTORIAL HepG2 Assay for human SRY-box transcription factor (SOX) (AID 2282960). Particulars: HepG2 Attagene cis-factorial SOX reporter, mRNA; actives raise or lower the signal. An outline of the steps:
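After 24 h of chemical treatment, transfected HepG2 reporter cells are lysed for total RNA. Transcript levels come from RT-PCR with labelled primer extension and capillary electrophoresis, analysed bidirectionally versus DMSO.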

In assay [2] the target is Transcription factor Sp1 (Homo sapiens) (UniProt P08047). Description: ATG_Sp1_CIS: Attagene CIS-FACTORIAL HepG2 Assay for human Specificity Protein 1 (Sp1) (AID 2282961). The note with it: HepG2 Sp1 cis-reporter transcription, actives raise or lower the signal. An outline of the steps:
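Sp1-driven reporter mRNA, read as capillary electrophoresis fluorescence after RT-PCR, in transiently transfected HepG2 cells dosed for 24 h; signal change in either direction relative to DMSO.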

The nature of assay [3]: ATG_SREBP_CIS: Attagene CIS-FACTORIAL HepG2 Assay for human Sterol Regulatory Element Binding (SREBP) (AID 2282962). The note with it: HepG2 Attagene cis-factorial SREBP reporter, mRNA; actives raise or lower the signal. In outline: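 Values derive from bidirectional curve fitting with DMSO as baseline. The underlying measurement is reporter mRNA from cis-element-regulated units in transiently transfected HepG2, quantified by RT-PCR and capillary electrophoresis after 24 h exposure.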

In assay [4] the target is Signal transducer and activator of transcription 3 (Homo sapiens) (UniProt P40763). Description: ATG_STAT3_CIS: Attagene CIS-FACTORIAL HepG2 Assay for human Signal Transducer and Activator of Transcription 3 (STAT3) (AID 2282963). Particulars: HepG2, Attagene cis-factorial STAT3 reporter transcription; actives raise or lower the signal. An outline of the steps: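 Fluorescence intensity of 6-FAM-labelled reporter fragments, separated by capillary electrophoresis after RT-PCR, gave the signal. Cells were HepG2 transfected with cis-element reporter units and treated 24 h; fitting was bidirectional relative to DMSO.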

Assay [5] in a line: ATG_TA_CIS: Attagene CIS-FACTORIAL HepG2 Assay for human TA Basal Promoter (AID 2282964). Particulars: HepG2 Attagene CIS-factorial TA basal promoter reporter; actives raise or lower the signal. An outline of the steps: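 Steps: transfect HepG2 with MRTUs; dose 24 h; isolate RNA, DNase-treat, reverse-transcribe; PCR and FAM-label reporter cDNA; digest with HpaI 2h at 37 C; run capillary electrophoresis. Activity fitted both directions against DMSO.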

The nature of assay [6]: ATG_TAL_CIS: Attagene CIS-FACTORIAL HepG2 Assay for human TAL Basal Promoter (AID 2282966).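 Further: background control endpoint measuring basal TAL promoter reporter mRNA not a specific factor.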 The note with it: HepG2 Attagene cis-factorial TAL promoter reporter; actives raise or lower the signal. In outline:
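Endogenous transcription-factor activity is sensed in HepG2 cells through transfected cis-promoter reporter constructs. After 24 h dosing, reporter transcripts are quantified by RT-PCR and capillary electrophoresis. Gain or loss of signal is fitted relative to DMSO.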

The nature of assay [7]: ATG_TGFb_CIS: Attagene CIS-FACTORIAL HepG2 Assay for human Transforming Growth Factor (TGF) (AID 2282967). The note with it: HepG2 Attagene CIS TGFb reporter, mRNA transcription; actives raise or lower the signal. An outline of the steps: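 Cells were dosed for 24 hours, after which total RNA was reverse-transcribed and reporter sequences amplified, labeled and sized by capillary electrophoresis. Activity was fitted in both directions against DMSO.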

Assay [8] can be described thus: ATG_VDRE_CIS: Attagene CIS-FACTORIAL HepG2 Assay for human Vitamin D Receptor Element (VDRE) (AID 2282968). The note with it: HepG2 VDRE cis-reporter transcription, actives raise or lower the signal. An outline of the steps:
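Compounds were applied for 24 h to HepG2 cells transfected with promoter-regulated reporter units. Total RNA was reverse-transcribed, and reporter amplicons were fluorescently labelled and sized by capillary electrophoresis.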

In assay [9] the target is X-box-binding protein 1 (Homo sapiens) (UniProt P17861). Description: ATG_Xbp1_CIS: Attagene CIS-FACTORIAL HepG2 Assay for human X-box Binding Protein 1 (XBP1) (AID 2282972). The note with it: HepG2 XBP1 cis-element reporter, Attagene multiplex; actives raise or lower the signal. In outline: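 Human hepatoma HepG2, cis-element reporter system, 24 h treatment; mRNA quantified by RT-PCR/CE fluorescence; fit relative to DMSO.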

Assay [10] addresses Estrogen-related receptor gamma (Homo sapiens) (UniProt P62508). Description: ATG_ERRg_TRANS: Attagene TRANS-FACTORIAL HepG2 Assay for human Estrogen-Related Receptor gamma (ERRg) (AID 2282977; active means hit-call score of the fitted dose curve at least 0.9, where 1 is the maximum;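 further: hits increase reporter signal over DMSO so potencies reflect activators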). The note with it: HepG2 Attagene TRANS reporter, ERRg transactivation. In outline:
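Exogenous NR-Gal4 chimera activity measured as reporter transcript induction after 24 h in transiently transfected HepG2 cells. RNA reverse-transcribed, PCR-amplified, 6-FAM-labelled and resolved by capillary electrophoresis; increase over DMSO baseline.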

The nature of assay [11]: ATG_TCF_b_cat_CIS: Attagene CIS-FACTORIAL HepG2 Assay for human T-Cell-Factor with beta-catenin (TCF/b-cat) (AID 2282965). The note with it: HepG2 TCF/beta-catenin cis-reporter transcription, actives raise or lower the signal. An outline of the steps:
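Cells of the HepG2 line carry transiently transfected reporter units whose promoters respond to endogenous factors. Twenty-four hours post-dosing, reporter mRNA induction is measured by fluorescent RT-PCR and capillary electrophoresis, with DMSO as baseline.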

The target in assay [12] is Nuclear receptor subfamily 1 group I member 3 (Homo sapiens) (UniProt Q14994). In words: ATG_CAR_TRANS: Attagene TRANS-FACTORIAL HepG2 Assay for human Constitutive Androstane Receptor (CAR) (AID 2282969; active means hit-call score of the fitted dose curve at least 0.9, where 1 is the maximum;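 further: activators raise reporter mRNA above DMSO so AC50 marks induction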). Particulars: HepG2 Attagene TRANS-FACTORIAL CAR reporter. In outline: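 Transiently transfected HepG2, multiplex TRANS reporters (CAR-Gal4 chimera driving GAL4-UAS reporter). 24 h dosing. Readout: reporter transcript by RT-PCR + capillary electrophoresis, fluorescence intensity; positive direction vs DMSO.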

Assay [13] concerns the target Estrogen receptor (Homo sapiens) (UniProt P03372). In words: ATG_ERa_TRANS: Attagene TRANS-FACTORIAL HepG2 Assay for human Estrogen Receptor alpha (ERa) (AID 2282970; active means hit-call score of the fitted dose curve at least 0.9, where 1 is the maximum). The note with it: HepG2 Attagene TRANS ERa GAL4 reporter, mRNA. An outline of the steps: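 Transfected HepG2 cells carrying GAL4-UAS-driven reporter units were dosed for 24 hours. Total RNA was reverse-transcribed, reporter sequences PCR-amplified, FAM-labelled, HpaI-digested and resolved by capillary electrophoresis. Increases over DMSO control defined activity.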

In assay [14] the target is Steroid hormone receptor ERR1 (Homo sapiens) (UniProt P11474). In words: ATG_ERRa_TRANS: Attagene TRANS-FACTORIAL HepG2 Assay for human Estrogen-Related Receptor alpha (ERRa) (AID 2282971; active means hit-call score of the fitted dose curve at least 0.9, where 1 is the maximum). The note with it: HepG2 Attagene TRANS reporter, ERRa transactivation. An outline of the steps: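 HepG2 cells were transiently transfected with multiple GAL4-UAS reporter units, then dosed with compound for 24 h. Total RNA was reverse-transcribed, reporter cDNA PCR-amplified and fluorescently labelled, and fragments resolved by capillary electrophoresis; induction was compared with DMSO.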

A short description of assay [15]: ATG_M_19_TRANS: Attagene TRANS-FACTORIAL HepG2 Assay for M19 Transcription Factor (Internal Marker) (AID 2282974; active means hit-call score of the fitted dose curve at least 0.9, where 1 is the maximum). Particulars: HepG2 Attagene TRANS-FACTORIAL M19 internal marker reporter. An outline of the steps: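 Measured here: internal-marker reporter transcript from HepG2 cells transfected with MRTUs, harvested at 24 h. cDNA PCR products were 6-FAM labelled by primer extension, cut with HpaI for 2 h at 37 C, and resolved by CE.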

Assay [16] is described as follows: ATG_GAL4_TRANS: Attagene TRANS-FACTORIAL HepG2 Assay for GAL4 (Internal Marker) (AID 2282976; active means hit-call score of the fitted dose curve at least 0.9, where 1 is the maximum). The note with it: HepG2 Attagene TRANS GAL4 internal marker reporter. An outline of the steps:
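Fluorescence from capillary electrophoresis of labelled RT-PCR products quantifies reporter mRNA induction after 24 h dosing of HepG2 cells carrying transfected GAL4-UAS reporter transcription units. Vehicle DMSO serves as baseline.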

Assay [17] addresses Glucocorticoid receptor (Homo sapiens) (UniProt P04150). Description: ATG_GR_TRANS: Attagene TRANS-FACTORIAL HepG2 Assay for human Glucocorticoid Receptor (GR) (AID 2282978; active means hit-call score of the fitted dose curve at least 0.9, where 1 is the maximum;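 further: activators score as hits since higher reporter transcript over DMSO is fitted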). The note with it: HepG2 Attagene TRANS GR reporter, mRNA transcription. An outline of the steps:
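Measurement of GAL4-UAS-driven reporter mRNA in human HepG2 liver cells 24 h post-dosing, using RT-PCR with fluorescent labelling and capillary electrophoresis; the transfected constructs report exogenous NR-GAL4 chimera activity, fitted upward against DMSO.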

Assay [18] addresses Bile acid receptor (Homo sapiens) (UniProt Q96RI1). Description: ATG_FXR_TRANS: Attagene TRANS-FACTORIAL HepG2 Assay for Farnesoid X Receptor (FXR) (AID 2282979; active means hit-call score of the fitted dose curve at least 0.9, where 1 is the maximum;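 further: hits raise reporter mRNA above DMSO so AC50 marks FXR activation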). The note with it: HepG2 Attagene TRANS FXR-GAL4 reporter transcription. An outline of the steps: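 Chimeric FXR-GAL4 activity in transiently transfected human HepG2 liver cells is scored as induction of reporter mRNA after 24 h of dosing. Detection uses RT-PCR with fluorescent labelling and capillary electrophoresis, with DMSO serving as baseline.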

Results filed as inconclusive are left out. Active and inactive are the calls of the source. How the source made its calls, unless noted: active means hit-call score of the fitted dose curve at least 0.9, where 1 is the maximum; inactive means score below 0.9.

Sequence of Estrogen receptor (Homo sapiens) (P03372 whole entry, looked up, the tested form may be a part): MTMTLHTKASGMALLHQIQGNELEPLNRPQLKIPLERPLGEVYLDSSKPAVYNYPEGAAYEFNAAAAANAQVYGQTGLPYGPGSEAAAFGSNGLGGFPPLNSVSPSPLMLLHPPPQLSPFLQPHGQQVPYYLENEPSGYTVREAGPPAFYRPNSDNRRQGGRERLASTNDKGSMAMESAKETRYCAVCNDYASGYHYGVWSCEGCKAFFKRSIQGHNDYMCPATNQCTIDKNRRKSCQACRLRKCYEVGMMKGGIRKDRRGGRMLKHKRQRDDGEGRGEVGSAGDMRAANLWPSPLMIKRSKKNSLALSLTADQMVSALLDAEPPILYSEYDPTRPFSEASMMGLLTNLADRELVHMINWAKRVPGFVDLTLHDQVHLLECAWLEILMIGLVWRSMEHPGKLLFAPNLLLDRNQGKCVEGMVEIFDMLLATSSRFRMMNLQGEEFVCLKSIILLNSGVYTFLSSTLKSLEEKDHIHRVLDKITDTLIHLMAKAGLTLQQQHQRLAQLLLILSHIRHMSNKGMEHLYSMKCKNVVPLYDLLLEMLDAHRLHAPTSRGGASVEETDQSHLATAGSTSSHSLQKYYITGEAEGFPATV
Sequence of X-box-binding protein 1 (Homo sapiens) (P17861 whole entry, looked up): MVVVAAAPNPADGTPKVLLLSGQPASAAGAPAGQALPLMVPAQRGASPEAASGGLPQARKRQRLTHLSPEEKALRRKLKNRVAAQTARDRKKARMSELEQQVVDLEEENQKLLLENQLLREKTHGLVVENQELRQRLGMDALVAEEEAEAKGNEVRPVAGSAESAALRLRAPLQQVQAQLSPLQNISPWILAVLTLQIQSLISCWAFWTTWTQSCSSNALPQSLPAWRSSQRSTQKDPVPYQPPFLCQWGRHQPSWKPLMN
Sequence of Signal transducer and activator of transcription 3 (Homo sapiens) (P40763 whole entry, looked up, the tested form may be a part): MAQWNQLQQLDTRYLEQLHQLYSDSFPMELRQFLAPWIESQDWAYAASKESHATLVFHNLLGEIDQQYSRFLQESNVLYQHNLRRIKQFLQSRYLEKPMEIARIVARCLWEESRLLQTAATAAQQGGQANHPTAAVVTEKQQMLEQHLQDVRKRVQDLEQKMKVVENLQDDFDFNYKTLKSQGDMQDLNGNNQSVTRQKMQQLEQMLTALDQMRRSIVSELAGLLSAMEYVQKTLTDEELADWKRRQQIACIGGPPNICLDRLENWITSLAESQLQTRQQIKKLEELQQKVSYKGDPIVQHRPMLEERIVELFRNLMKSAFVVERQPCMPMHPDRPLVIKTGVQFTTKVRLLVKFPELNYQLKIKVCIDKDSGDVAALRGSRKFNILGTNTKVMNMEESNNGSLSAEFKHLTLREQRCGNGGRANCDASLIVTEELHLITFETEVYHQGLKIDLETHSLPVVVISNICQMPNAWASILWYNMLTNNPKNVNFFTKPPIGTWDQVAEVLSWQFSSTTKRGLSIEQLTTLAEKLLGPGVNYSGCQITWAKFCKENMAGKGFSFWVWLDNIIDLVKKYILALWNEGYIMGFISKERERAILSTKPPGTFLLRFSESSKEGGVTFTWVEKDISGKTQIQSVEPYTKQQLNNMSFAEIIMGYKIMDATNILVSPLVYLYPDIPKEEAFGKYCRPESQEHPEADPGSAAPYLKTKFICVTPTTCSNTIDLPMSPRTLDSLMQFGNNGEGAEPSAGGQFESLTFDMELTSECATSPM
Sequence of Transcription factor Sp1 (Homo sapiens) (P08047 whole entry, looked up): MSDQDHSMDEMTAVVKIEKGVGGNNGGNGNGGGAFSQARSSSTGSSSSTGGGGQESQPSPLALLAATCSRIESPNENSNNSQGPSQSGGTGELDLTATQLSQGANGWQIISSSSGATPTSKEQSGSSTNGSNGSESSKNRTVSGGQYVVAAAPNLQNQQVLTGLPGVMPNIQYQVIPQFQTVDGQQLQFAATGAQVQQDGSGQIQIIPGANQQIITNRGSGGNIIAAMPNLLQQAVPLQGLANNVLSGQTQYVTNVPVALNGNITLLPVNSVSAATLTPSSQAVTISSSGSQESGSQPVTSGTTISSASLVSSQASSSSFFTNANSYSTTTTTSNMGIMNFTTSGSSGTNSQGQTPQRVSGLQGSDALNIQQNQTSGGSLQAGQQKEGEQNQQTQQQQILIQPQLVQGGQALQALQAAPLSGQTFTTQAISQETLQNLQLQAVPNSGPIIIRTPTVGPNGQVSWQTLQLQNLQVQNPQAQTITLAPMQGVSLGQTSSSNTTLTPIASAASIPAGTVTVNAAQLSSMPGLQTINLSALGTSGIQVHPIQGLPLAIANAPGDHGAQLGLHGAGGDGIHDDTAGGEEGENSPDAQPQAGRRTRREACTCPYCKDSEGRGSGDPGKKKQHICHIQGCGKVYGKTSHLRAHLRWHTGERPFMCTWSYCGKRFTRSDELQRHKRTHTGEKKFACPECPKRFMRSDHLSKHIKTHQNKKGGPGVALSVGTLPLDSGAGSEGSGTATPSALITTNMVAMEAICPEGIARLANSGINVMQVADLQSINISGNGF
Sequence of Estrogen-related receptor gamma (Homo sapiens) (P62508 whole entry, looked up, the tested form may be a part): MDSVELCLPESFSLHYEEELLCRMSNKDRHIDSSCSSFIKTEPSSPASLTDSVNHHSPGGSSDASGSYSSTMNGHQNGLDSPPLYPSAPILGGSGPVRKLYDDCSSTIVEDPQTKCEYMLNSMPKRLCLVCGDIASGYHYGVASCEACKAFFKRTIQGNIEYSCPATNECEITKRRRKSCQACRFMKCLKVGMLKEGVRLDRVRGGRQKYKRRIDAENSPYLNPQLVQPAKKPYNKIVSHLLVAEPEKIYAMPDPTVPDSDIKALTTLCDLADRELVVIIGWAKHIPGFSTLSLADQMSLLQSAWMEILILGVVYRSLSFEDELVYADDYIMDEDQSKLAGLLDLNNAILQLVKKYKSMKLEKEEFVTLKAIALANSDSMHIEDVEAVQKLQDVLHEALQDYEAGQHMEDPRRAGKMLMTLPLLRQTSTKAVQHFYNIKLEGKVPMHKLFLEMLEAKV
Sequence of Nuclear receptor subfamily 1 group I member 3 (Homo sapiens) (Q14994 whole entry, looked up, the tested form may be a part): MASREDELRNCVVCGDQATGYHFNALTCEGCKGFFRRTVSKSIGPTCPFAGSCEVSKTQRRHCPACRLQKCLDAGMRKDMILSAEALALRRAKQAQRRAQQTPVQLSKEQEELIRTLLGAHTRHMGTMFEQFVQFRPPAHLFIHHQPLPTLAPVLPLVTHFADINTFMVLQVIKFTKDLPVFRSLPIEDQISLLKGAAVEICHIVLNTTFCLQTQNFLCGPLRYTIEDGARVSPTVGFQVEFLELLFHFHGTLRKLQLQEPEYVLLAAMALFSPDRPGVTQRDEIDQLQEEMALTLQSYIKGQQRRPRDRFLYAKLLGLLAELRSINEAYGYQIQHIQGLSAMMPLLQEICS
Sequence of Steroid hormone receptor ERR1 (Homo sapiens) (P11474 whole entry, looked up, the tested form may be a part): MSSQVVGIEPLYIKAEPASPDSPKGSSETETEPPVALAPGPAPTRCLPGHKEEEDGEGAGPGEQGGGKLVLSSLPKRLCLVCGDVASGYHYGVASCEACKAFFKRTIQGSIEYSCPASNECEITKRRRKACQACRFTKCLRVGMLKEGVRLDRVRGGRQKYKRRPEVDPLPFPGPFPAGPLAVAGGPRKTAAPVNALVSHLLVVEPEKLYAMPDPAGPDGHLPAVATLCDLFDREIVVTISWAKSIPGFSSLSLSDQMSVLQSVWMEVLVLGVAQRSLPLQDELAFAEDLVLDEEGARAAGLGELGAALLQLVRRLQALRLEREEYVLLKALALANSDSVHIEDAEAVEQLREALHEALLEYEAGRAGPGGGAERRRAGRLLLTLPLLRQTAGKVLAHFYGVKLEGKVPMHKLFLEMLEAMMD
Sequence of Glucocorticoid receptor (Homo sapiens) (P04150 whole entry, looked up, the tested form may be a part): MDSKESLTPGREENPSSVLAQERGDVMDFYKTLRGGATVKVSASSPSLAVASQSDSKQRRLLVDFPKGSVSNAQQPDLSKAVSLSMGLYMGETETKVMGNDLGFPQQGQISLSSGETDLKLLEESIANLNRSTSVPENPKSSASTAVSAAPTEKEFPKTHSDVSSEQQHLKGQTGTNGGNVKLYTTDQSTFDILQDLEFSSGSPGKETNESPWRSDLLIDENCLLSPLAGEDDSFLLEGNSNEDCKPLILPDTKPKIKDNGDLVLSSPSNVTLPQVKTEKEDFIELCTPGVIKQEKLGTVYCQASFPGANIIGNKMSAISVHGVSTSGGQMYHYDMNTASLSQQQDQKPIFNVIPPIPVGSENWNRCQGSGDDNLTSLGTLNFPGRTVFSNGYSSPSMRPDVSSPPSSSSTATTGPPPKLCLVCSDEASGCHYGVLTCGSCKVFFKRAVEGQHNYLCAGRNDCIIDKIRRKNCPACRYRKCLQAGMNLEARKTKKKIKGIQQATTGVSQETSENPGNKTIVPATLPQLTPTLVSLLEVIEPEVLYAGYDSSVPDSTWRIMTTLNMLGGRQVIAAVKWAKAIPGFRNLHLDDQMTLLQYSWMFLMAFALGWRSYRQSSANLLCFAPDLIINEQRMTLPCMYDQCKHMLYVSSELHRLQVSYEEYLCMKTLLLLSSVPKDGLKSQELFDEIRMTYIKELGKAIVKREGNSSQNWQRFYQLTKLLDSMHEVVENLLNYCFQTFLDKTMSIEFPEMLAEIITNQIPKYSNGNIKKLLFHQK
Sequence of Bile acid receptor (Homo sapiens) (Q96RI1 whole entry, looked up, the tested form may be a part): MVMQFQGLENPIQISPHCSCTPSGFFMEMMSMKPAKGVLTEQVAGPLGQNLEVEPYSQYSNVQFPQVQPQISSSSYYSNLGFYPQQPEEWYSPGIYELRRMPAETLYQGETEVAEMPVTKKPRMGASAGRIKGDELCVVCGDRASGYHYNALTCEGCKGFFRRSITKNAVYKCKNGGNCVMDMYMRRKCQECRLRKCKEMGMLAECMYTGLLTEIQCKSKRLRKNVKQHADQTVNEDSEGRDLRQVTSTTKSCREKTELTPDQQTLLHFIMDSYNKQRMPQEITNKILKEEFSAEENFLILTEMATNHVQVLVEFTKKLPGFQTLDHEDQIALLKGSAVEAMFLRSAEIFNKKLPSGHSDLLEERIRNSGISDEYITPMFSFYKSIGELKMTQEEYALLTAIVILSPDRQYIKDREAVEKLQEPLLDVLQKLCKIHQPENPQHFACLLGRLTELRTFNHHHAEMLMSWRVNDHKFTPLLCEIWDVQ

As for `CC(=Cc1ccccc1)[N+](=O)[O-]`, the call in assay [1], in assay [2], in [3], in [4], in assay [5] and in [6] was inactive. Also, the call in assay [7], in [8] and in assay [10] was inactive. For the same compound, the AC50 – broadly, the midpoint of the concentration-response curve, whichever way the signal moves – in assay [9] was 11.1 µM (active).

Take `COC(F)(C(F)(F)C(F)(F)F)C(F)(C(F)(F)F)C(F)(F)F` (stereo not given): the result in [2], in assay [3], in [4], in assay [5], in [11] and in assay [6] was inactive. Also, the call in [7], in assay [8], in assay [12], in [13], in assay [14] and in [9] was inactive. The outcome in assay [15], in assay [16], in assay [17] and in assay [18] was inactive.

With `CCCCOP(=O)(CCCC)OCCCC`, the call in assay [2], in assay [3], in assay [4], in [5], in assay [11] and in [6] was inactive. For the same compound, the call in [7], in assay [12], in [14], in assay [9], in [16] and in [10] was inactive. Also, the call in assay [17] and in assay [18] was inactive. Also, the AC50 in [8] is 17.7 µM (active).

Take `CCCSP(=S)(OCC)Oc1ccc(Cl)cc1Cl` (stereo not given): the call in [1], in [2], in assay [3], in assay [4], in [5] and in [6] was inactive. Also, the result in assay [12], in [14], in assay [9] and in assay [17] was inactive. For the same compound, the AC50 in assay [7] is 137 µM (active); in assay [13] it was 2.91 µM (active).

`O=c1nc(O)n(Cl)c(=O)n1Cl`: the compound was called inactive in assay [1], in assay [2], in assay [3], in assay [4], in assay [5] and in [11]. Further, the outcome in [6], in [7], in assay [14], in [9], in assay [15] and in [16] was inactive. In addition, the compound was classed as inactive in assay [10].

On to `C[As+](C)(C)CC(=O)[O-]`, for which the outcome in assay [1], in [2], in [3], in assay [4], in assay [5] and in assay [11] was inactive. The call in assay [6], in assay [7], in assay [8], in [9], in assay [16] and in assay [17] was inactive.

In the case of `CC(C)O.CC(C)O.OCCN(CCO)CCO.OCCN(CCO)CCO.[Ti]`, the call in assay [1], in assay [2], in [3], in assay [4], in assay [5] and in assay [6] was inactive. Besides, the compound was called inactive in [7], in assay [12], in assay [9] and in assay [16].

For `Cc1cc(C)cc(C)c1`, the outcome in [1], in assay [2], in assay [3], in assay [4], in assay [5] and in assay [11] was inactive. For the same compound, the compound was classed as inactive in assay [6], in [7], in [8], in assay [9], in [15] and in assay [16].
